This is a sample that favours compounds with a hit; in the whole collection about 2.9% have one here.
Mtb hypoxia rep = PubChem AID 1159583 | fluorescence inhibition, % (test concentration not listed) | 300,000 compounds, 0.1% hits | M. tuberculosis hypoxia-regulated fluorescent reporter, fluorescence; in the data active = fluorescence inhibition mostly above about 23%, no sharp cut-off; inactive = mostly below about 17%
Mtb FBA inh = Mtb FBA enzyme inhibitors, primary screen, biochemical, fluorescence, strain H37Rv; purified M. tuberculosis FBA, fluorescence read-out; inhibition, % at 1 µM; 360,000 compounds, 2.3% hits; AID 588726, 2011
Target sequence (P9WQA3 whole entry, looked up): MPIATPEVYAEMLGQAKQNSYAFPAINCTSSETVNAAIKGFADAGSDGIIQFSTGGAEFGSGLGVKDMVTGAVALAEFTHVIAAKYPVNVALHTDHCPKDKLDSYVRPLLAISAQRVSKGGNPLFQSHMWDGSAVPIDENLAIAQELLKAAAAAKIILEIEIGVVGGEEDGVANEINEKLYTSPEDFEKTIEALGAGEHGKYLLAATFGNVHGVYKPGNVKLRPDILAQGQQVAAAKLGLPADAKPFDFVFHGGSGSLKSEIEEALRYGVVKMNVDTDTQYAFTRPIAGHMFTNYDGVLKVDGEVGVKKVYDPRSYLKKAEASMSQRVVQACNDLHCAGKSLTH
GDH-TPI counter-1 = GDH-TPI coupling enzyme inhibitors, primary screen, artefact control for M. tuberculosis FBA inhibitor project, biochemical, absorbance, full deck; GDH-TPI coupled enzyme counterscreen, NADH absorbance; inhibition, % at 4.8 µM; 360,000 compounds, 1.2% hits; in the data active = inhibition above about 30%
Mtb BioA inh = M. tuberculosis BioA enzyme inhibitors, primary screen, biochemical, plate reader, single point, HTS; 7,8-diaminopelargonic acid synthase BioA (Mycobacterium tuberculosis); purified M. tuberculosis BioA enzyme; inhibition, % at 9.99 µM; 360,000 compounds, 0.096% hits; AID 602481, 2012; in the data active = inhibition above about 40%
FadD28 binding = inhibitors of FadD28 bisubstrate probe binding, primary screen, biochemical, fluorescence polarization, single point; Mycobacterium tuberculosis FadD28 fatty-acid-AMP ligase; inhibition, % at 12.5 µM; 360,000 compounds, 0.22% hits; AID 588549, 2011; in the data active = inhibition above about 8.5%, passing the limit was not always enough
Mtb FBA inh conf = M. tuberculosis aldolase blockers, biochemical, fluorescence, strain H37Rv, confirmation. 5,600 compounds, 78% hits. purified M. tuberculosis FBA, fluorescence read-out. inhibition, % at 1 µM. shares compounds with Mtb FBA inh
GDH-TPI counter-2 = GDH-TPI coupling enzyme inhibitors, artefact control for M. tuberculosis FBA inhibitor project, biochemical, fluorescence, high throughput; AID 652141, 2013; inhibition, % at 1 µM; GDH-TPI coupled enzyme counterscreen; 5,600 compounds, 81% hits; shares compounds with Mtb FBA inh; in the data active = inhibition above about 10%
A number is an active result; 0 = inactive; - = no result given; + = active, no number. Cut-off read from the data, not from the text of the source, unless noted: active = inhibition above about 27%; inactive = the rest.

SMILES | Mtb hypoxia rep | Mtb FBA inh | GDH-TPI counter-1 | Mtb BioA inh | FadD28 binding | Mtb FBA inh conf | GDH-TPI counter-2
C[C@@H]1CN([C@@H](C)CO)S(=O)(=O)c2ccc(-c3ccccc3)cc2O[C@H]1CN(C)S(C)(=O)=O | - | - | - | 0 | - | - | -
C[C@@H]1CN([C@@H](C)CO)C(=O)c2cc(NC(=O)CCN3CCOCC3)ccc2O[C@@H]1CN(C)Cc1ccc(C(=O)O)cc1 | - | - | - | 0 | - | - | -
COC(=O)c1ccc(/C=C/c2ccc3cccc(OC)c3n2)cc1 | 0 | 60 | 37 | - | 0 | + | +
CCCC#Cc1cnc2c(c1)C(=O)N([C@@H](C)CO)C[C@@H](C)[C@@H](CN(C)C(=O)c1ccc(F)cc1)O2 | - | - | - | 0 | - | - | -
CC1(C)CC(NC(=O)COc2ccc3c4c(c(=O)oc3c2)CCCC4)CC(C)(C)N1 | 0 | 52.3 | 0 | 0 | 0 | + | +
COc1ccc2oc(C(=O)NC3(C)CCS(=O)(=O)C3)c(C)c2c1 (stereo not given) | 0 | 39 | 0 | - | 0 | + | +
C[C@@H]1CN([C@@H](C)CO)C(=O)c2cc(NC(=O)CCCN(C)C)ccc2O[C@H]1CN(C)C(=O)Nc1cccc2ccccc12 | - | - | - | 0 | - | - | -
O=[N+]([O-])c1ccc(C=Nc2cccc3ccccc23)s1 | 0 | 50 | 0 | 0 | 0 | 0 | 0
CCOC(=O)COc1ccc2c(=O)cc(-c3ccccc3)oc2c1 | 0 | 0 | 0 | 0 | 0 | - | -
CCCc1cc(=O)n2c(nc3ccccc32)[nH]1 | - | 47 | 0 | 0 | 0 | 0 | 0
COCC(=O)Nc1ccc2c(c1)C(=O)N(C)[C@@H]1CC[C@H](CC(=O)NCc3ccccc3F)O[C@@H]1CO2 | - | - | - | 0 | - | - | -
CCN1CCN(c2ccc(S(=O)(=O)N3CCCCC3)cc2NC(=O)/C=C/c2cc(OC)ccc2OC)CC1 | 0 | 0 | 0 | 0 | 0 | - | -
Cc1nn(-c2ccccc2)c2nc(-c3ccncc3)cc(C(=O)NCc3ccco3)c12 | 0 | 0 | 0 | - | 0 | - | -
C[C@@H]1CN([C@H](C)CO)C(=O)c2cc(-c3ccc(C#N)cc3)cnc2O[C@H]1CN(C)Cc1ccccn1 | - | - | - | 0 | - | - | -
N#CC(c1nc2ccccc2nc1N1CCCC1)S(=O)(=O)c1ccccc1 (stereo not given) | 0 | 106 | 0 | 0 | 0 | + | 182
Cc1ccn2c(NC(C)(C)C)c(-c3cccs3)nc2c1 | 0 | 33 | 0 | - | 0 | + | +
Cc1ccc2cc3c(nc2c1)N(c1ccccc1)CC3 | 0 | 47 | 0 | 0 | 0 | 0 | 0
C[C@H](CO)N1C[C@H](C)[C@H](CN(C)C)Oc2ccc(NC(=O)c3ccncc3)cc2C1=O | - | - | - | 0 | - | - | -
CCOc1ccc(-c2nnc(-c3ccco3)o2)cc1OCC | 0 | 74 | 0 | 0 | 0 | 130 | 119
C[C@H]1CN([C@@H](C)CO)C(=O)c2cccc(NS(=O)(=O)c3cccs3)c2O[C@H]1CN(C)Cc1ccc(C(F)(F)F)cc1 | - | - | - | 0 | - | - | -
CCCC(=O)Nc1ccc2c(c1)OC[C@H](C)N(CC1CCOCC1)C[C@@H](C)[C@@H](OC)CN(C)C2=O | - | - | - | 0 | - | - | -
N#C/C(=C(/O)CCCl)c1ccccn1 | 0 | 58.9 | 0 | 0 | 0 | 86.8 | 54.7
COc1ccccc1C=NNC(=O)c1ccncc1 | - | 0 | 0 | 0 | 0 | - | -
O=S(=O)(c1cccc(Cl)c1)N1CN(CC2CCCO2)c2nc3ccccc3nc21 (stereo not given) | 0 | 36 | 0 | 0 | 0 | 188 | 146
CNc1ccc(-c2cc(OC)ccc2OC)cn1 | - | 98 | 0 | 0 | 0 | + | 155
SMILES | Mtb hypoxia rep | Mtb FBA inh | GDH-TPI counter-1 | Mtb BioA inh | FadD28 binding | Mtb FBA inh conf | GDH-TPI counter-2
Nc1nc2c(c(=O)[nH]1)CN(Cc1ccccc1)CC2 | 0 | 53 | 0 | 0 | 0 | 108 | 99
O=C(O)c1cccc(Nc2nc(-c3cc4ccccc4oc3=O)cs2)c1 | 0 | 28 | 0 | 0 | 0 | 84 | 72
CCCN(CCC)CCNC(=O)c1cc2c(-c3ccc(Cl)cc3)nn(C)c2s1 | 0 | 49.7 | 0 | 0 | 0 | 163.3 | 120.1
COc1ccc(CN(C)C[C@@H]2OCCCC[C@@H](C)Oc3ccc(NS(=O)(=O)c4ccccc4)cc3C(=O)N([C@H](C)CO)C[C@H]2C)cc1 | - | - | - | 0 | - | - | -
COCCNC(=O)C(=O)NN=C(C)CC(=O)Nc1ccc2c(c1)OCO2 | 0 | - | - | - | - | - | -
O=C(O)c1cccc2sc3cc(Cl)ccc3c(=O)c12 | 0 | 63 | 0 | 0 | 0 | 157 | 126
COc1ccc(-c2nnc(-c3cccnc3)o2)cc1 | 0 | 83 | 0 | 0 | 0 | 154 | 126
CN(C)c1ccc(NC(=O)Nc2ccc3c(c2)c(=O)n(C)n3Cc2ccccc2)cc1 | - | 0 | 0 | 0 | 0 | - | -
CCN(CCCNC(=O)CNC(=O)c1nn(-c2ccc(OC)c(OC)c2)c(=O)c2ccccc12)c1ccccc1 | 0 | 27.1 | 0 | - | 0 | 188.6 | 156.0
O=c1oc2cc(OCc3nn[nH]n3)ccc2c2c1CCCC2 | 0 | 89.0 | 0 | 0 | 0 | 0 | 0
O=C(C[C@H]1CC[C@@H]2[C@H](COC[C@H](O)CN2S(=O)(=O)c2ccccc2F)O1)NCc1ccccc1F | - | - | - | 0 | - | - | -
COc1ccc(Cc2c(-c3ccc(C)cc3)nc3c(C)cc(Br)cn23)c(C)c1 | - | 0 | - | 0 | 0 | - | -
COc1ccccc1C=NNC(=O)NC12CC3CC(CC(C3)C1)C2 | 0 | - | - | - | - | - | -
COC(=O)C(C)Oc1cc(C)cc2oc(=O)c3c(c12)CCCC3 (stereo not given) | - | 57 | 0 | 0 | 0 | 59 | 51
C[C@@H](NC(=O)c1coc(=O)c(Br)c1)c1ccccc1 | - | 81 | 33 | 0 | 0 | 72 | 52
C/C(=N\NC(=O)c1cc(-c2ccc(C)s2)nc2ccccc12)c1cccnc1 | - | 62 | 0 | 0 | 0 | 136 | 111
COC(=O)C(C)NC(=S)N1CCN(c2c(F)cc3c(=O)c(C(=O)O)cn(C4CC4)c3c2OC)CC1C (stereo not given) | - | 30 | 0 | - | 0 | + | +
C[C@H](CO)N1C[C@H](C)[C@H](CN(C)Cc2cccnc2)Oc2ncc(-c3cccc(F)c3)cc2C1=O | - | - | - | 0 | - | - | -
Cc1cc(NC(=O)c2coc(=O)c(Br)c2)ccc1C(C)C | 0 | 49 | 0 | 0 | 0 | + | +
C[C@@H]1CCCCO[C@H](CN(C)Cc2ccc3c(c2)OCO3)[C@H](C)CN([C@H](C)CO)C(=O)c2cc(NC(=O)c3ccncc3)ccc2O1 | - | - | - | 0 | - | - | -
Cc1ccc(-c2nnc(-c3cccnc3)o2)cc1 | 0 | 0 | 0 | 0 | 0 | - | -
CCOC(=O)c1oc2cc(O)ccc2c(=O)c1-c1ccccc1OC | 0 | 0 | 0 | - | 0 | - | -
O=c1[nH]c2ccccc2nc1-c1cccs1 | 0 | 104 | 0 | 0 | 0 | 143 | 107
Cc1c(C)c2ccc(OCC(=O)Nc3cccnc3)c(C)c2oc1=O | 0 | 60 | 0 | 0 | 0 | 0 | 0
CN1C(=O)c2cc(NC(=O)c3ccccc3)ccc2OC[C@H]2O[C@@H](CC(=O)NCC3CC3)CC[C@@H]21 | - | - | - | 0 | - | - | -
C/C=C/c1ccc2c(c1)O[C@@H](CN(C)S(=O)(=O)c1ccc(C)cc1)[C@@H](C)CN([C@@H](C)CO)S2(=O)=O | - | - | - | 0 | - | - | -
COc1ccc2oc(C(=O)OCC(=O)N3CCN(C(C)=O)CC3)c(C)c2c1 | 0 | 43 | 0 | 0 | 0 | 59 | 42
C[C@H](CO)N1C[C@H](C)[C@H](CN(C)S(C)(=O)=O)Oc2cc(-c3ccccc3F)ccc2S1(=O)=O | - | - | - | 0 | - | - | -

Screening data (PubChem)
